This passage reports binding signal results from PMC7819943, “Rice protein-binding microarrays: a tool to detect cis-acting elements near promoter regions in rice”.

The full ranking holds about 35,000 sequences; the median of “fluorescence intensity (a.u.)” is about 10,000, and the highest 2% start at about 52,000. Shown is part of a subset that was picked to be rich in the highest values.

The assay concerns the target T1, OsWOX13 (Oryza sativa, UniProt Q5QMM3 1-267).
T1 sequence: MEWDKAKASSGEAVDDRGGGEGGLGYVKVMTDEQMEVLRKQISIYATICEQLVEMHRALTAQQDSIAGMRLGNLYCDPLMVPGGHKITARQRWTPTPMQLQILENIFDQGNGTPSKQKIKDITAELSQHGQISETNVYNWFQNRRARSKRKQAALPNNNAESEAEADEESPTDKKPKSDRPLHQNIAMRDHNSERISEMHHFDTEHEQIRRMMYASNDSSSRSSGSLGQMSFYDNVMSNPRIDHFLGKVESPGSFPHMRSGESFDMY
As to the kind of experiment: protein-binding microarray (RPBM); PBS, 2% BSA, 51.3 ng/ul salmon testes DNA, 50 uM zinc acetate, 200 nM TF, 25 C, 1 h; high values mean tight binding. The note with it: protein: recombinant; tags: N-terminal polyhistidine and DsRed monomer fusion (pET32a); label: CyDye5-dUTP incorporated in the synthesized complementary strand; 3' TTTTT single-stranded linker to array surface; dsDNA, one strand shown. Put shortly:
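An Axon 4000B scanner gave the binding signal as per-feature fluorescence intensity in arbitrary units. This followed washing of a custom Agilent array that had been incubated for 1 h at 25 °C with 200 nM protein in PBS, 2% BSA, salmon testes DNA and 50 µM zinc acetate. The proteins were transcription factors fused at the N-terminus to polyhistidine and DsRed, expressed in E. coli BL21-CodonPlus and purified on Ni–NTA.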
Regarding “TGATGGGAAAACTTTAAAATTAATTTTGAATTTAAGGTTGCGGAGTCACCTAGTGCAG”, the binding signal was 4960 fluorescence intensity (a.u.). As for “TGTGGGATGGATTTGTGGTGATTGAGAGGGTTTGAAAGGGCGGAGTCACCTAGTGCAG”, the figure is 15700 fluorescence intensity (a.u.). As for “GGGAGAGGTGATGAGTGATTGGAGTAGAGGGGAGATGAGGCGGAGTCACCTAGTGCAG”, the figure is 12600 fluorescence intensity (a.u.); as for “GTTGATTTGTGTTTTGACTTTTGAAAAGACTACTGTTACTCGGAGTCACCTAGTGCAG”, 27500 fluorescence intensity (a.u.); as for “GTGCTCTAATTATTTGTATCTTACAGATAGATGACAGAGCCGGAGTCACCTAGTGCAG”, 19100 fluorescence intensity (a.u.). As for “TTGATGTGCAATAATTAACGAGAGAAGAGTTTTCCCATAGCGGAGTCACCTAGTGCAG”, the figure is 10300 fluorescence intensity (a.u.); as for “TAAAACTTATTTCTTGATAGATCAATCCCAGATTACAATGCGGAGTCACCTAGTGCAG”, 8210 fluorescence intensity (a.u.).

Consider “GACTAACACCCTAGACTGATTAATCAAAGCATTGTGCATGCGGAGTCACCTAGTGCAG”, for which the binding signal was 16800 fluorescence intensity (a.u.). As for “ACAAAACAAATTACAGATTCCGCCTGCAAATTATGAGACACGGAGTCACCTAGTGCAG”, the figure is 6510 fluorescence intensity (a.u.); as for “CTATTGATTGTTGGCGAGCATGTTCTTATCCAGTTGACTTCGGAGTCACCTAGTGCAG”, 33100 fluorescence intensity (a.u.); as for “CCTGGCTGATCGATAATTAATCCGTCCTCGCCGTCGCCATCGGAGTCACCTAGTGCAG”, 15400 fluorescence intensity (a.u.).

As for “TTTAATTGATAAATATTATCAATTATTAAACAGATAAGCGCGGAGTCACCTAGTGCAG”, the binding signal is 62800 fluorescence intensity (a.u.).

Take “CCTAATTACTCCATGATTTGATAATATGACGCTACAGTAACGGAGTCACCTAGTGCAG”: the binding signal was 25000 fluorescence intensity (a.u.).

Consider “ATGAAAGATTGATATGTTGACATGTTCACAGATGAACTTACGGAGTCACCTAGTGCAG”, for which the binding signal is 17200 fluorescence intensity (a.u.). As for “GAATATTAAACTTCCAAAACAGGTCCAAAGCTATGTTCTTCGGAGTCACCTAGTGCAG”, the figure is 57500 fluorescence intensity (a.u.); as for “ATAAAGACTGTTCAATCATGATGAAGCTTTACGTAAGCGGCGGAGTCACCTAGTGCAG”, 34900 fluorescence intensity (a.u.); as for “ACTATCGTAGGTAGCCAATCAATTTAACATTTCACTCAAGCGGAGTCACCTAGTGCAG”, 3630 fluorescence intensity (a.u.). As for “CTAATTTAAATTTGTCTCTTTTCTACCCTCAACCATCATTCGGAGTCACCTAGTGCAG”, the figure is 27200 fluorescence intensity (a.u.). With “TCTCCAAGATTGATCCGCATCTCCAACTAAACCCTCTCCTCGGAGTCACCTAGTGCAG”, the binding signal is 7230 fluorescence intensity (a.u.). As to “GTAATTGGGAGGGAATTTCTCCTTTACTTCGCCTAAACAACGGAGTCACCTAGTGCAG”, the binding signal was 14100 fluorescence intensity (a.u.). As for “TGTTGATTTGCTACCCTTCCTTCCGTCCTCAACATTATCACGGAGTCACCTAGTGCAG”, the figure is 31600 fluorescence intensity (a.u.); as for “TGTGATTAATTGGTAATCTGCTTTTACAAGCTTCAATTGCCGGAGTCACCTAGTGCAG”, 60400 fluorescence intensity (a.u.). As for “TAGATGATTATTATGATAGGATTGATTTGTTTAGAGTCTTCGGAGTCACCTAGTGCAG”, the figure is 46100 fluorescence intensity (a.u.); as for “TTTGTTGCTTTACTTGGGAGATTGATCGCTAAACGAGTCACGGAGTCACCTAGTGCAG”, 3150 fluorescence intensity (a.u.); as for “TGATTTCATGATTGATAGCTACATATCTTAGTTTCACACCCGGAGTCACCTAGTGCAG”, 40200 fluorescence intensity (a.u.). As for “TTGCTATTTGTTGGTTTGATTTATTGCTACTGCAACAGATCGGAGTCACCTAGTGCAG”, the figure is 3880 fluorescence intensity (a.u.); as for “GTGATTGAAATGGATCCTGGTCGGAAATGAATCCTGGTCGCGGAGTCACCTAGTGCAG”, 43700 fluorescence intensity (a.u.); as for “AATCAATTTAATAATTGATTAAACAGAGCAAATTTTAGCTCGGAGTCACCTAGTGCAG”, 65100 fluorescence intensity (a.u.).

Take “TATAACTAATTATTTAATCGTTAATAAGCTGTTCCGCTAACGGAGTCACCTAGTGCAG”: the binding signal is 25600 fluorescence intensity (a.u.).

Regarding “GTGATAATGTCCATCAATCTAGCAAATCATTCTCACAACGCGGAGTCACCTAGTGCAG”, the binding signal is 26800 fluorescence intensity (a.u.). As for “AATGATTGACAATACTTAGATTTCTTCCCTTAATTACATCCGGAGTCACCTAGTGCAG”, the figure is 54400 fluorescence intensity (a.u.).

As to “TCTGATAGCTTGTGAGGGTTTCATTCATCCTCTGCTAGTGCGGAGTCACCTAGTGCAG”, the binding signal was 6630 fluorescence intensity (a.u.). Take “GAACTAATCACAAATTTCCACCATACAATGCCGCTGTACTCGGAGTCACCTAGTGCAG”: the binding signal is 13300 fluorescence intensity (a.u.). As for “TTACCAAATTTCACTGTTAACAGCGGTGCGTGGGTATTGACGGAGTCACCTAGTGCAG”, the figure is 6390 fluorescence intensity (a.u.). As for “CAGATGTGACTGGTATATATTGAAAGGTGCGAGGCACTGGCGGAGTCACCTAGTGCAG”, the figure is 9620 fluorescence intensity (a.u.).

With “ATTGATTGATAAACCCTACTGCTTCTCGCCGCCGCCGCCGCGGAGTCACCTAGTGCAG”, the binding signal was 55100 fluorescence intensity (a.u.). As for “GTTAGGGTTTTCTTTTGATTGTCAGGGTTTTCTTTTGATTCGGAGTCACCTAGTGCAG”, the figure is 3960 fluorescence intensity (a.u.); as for “ATGGGTGATTAATCCTAGAATAATGTATCTAGACAGAATCCGGAGTCACCTAGTGCAG”, 4120 fluorescence intensity (a.u.); as for “TGGAGTGGTGATTTGCTCTCTCTTGAGTGTTGATTAGTGGCGGAGTCACCTAGTGCAG”, 9250 fluorescence intensity (a.u.). As for “GAAGGATTGAGATATGATTGATTATTATATCATATACTCTCGGAGTCACCTAGTGCAG”, the figure is 55000 fluorescence intensity (a.u.); as for “CCCAATTGGTGATTAGATAATCCTGTCACTTTCTTCAAGTCGGAGTCACCTAGTGCAG”, 54100 fluorescence intensity (a.u.); as for “GGATAGAATTGATTGAGCGAGAGAGAGAATTGAACACAAACGGAGTCACCTAGTGCAG”, 21200 fluorescence intensity (a.u.). For the sequence “TGACTCTTATTTAACGACTGATTGTTGTCAAGATAATGAACGGAGTCACCTAGTGCAG”, the binding signal was 3770 fluorescence intensity (a.u.).
